A word on the AC50: it is the midpoint of the concentration-response curve, whichever way the signal moves.

“And” between values parts separate entries of the source, which are not always exact repeats. Equal entries are not always repeated. The source made the active and inactive calls. How the source made its calls: active means hit-call score of the fitted dose curve at least 0.9, where 1 is the maximum; inactive means score below 0.9.

Read-out in this assay: Interleukin-8 (IL8), CXCL8 (gene 3576)
The experiment in a line: BSK_BF4T_IL8: BioMAP Diversity Plus: BF4T Assay for Interleukin-8 (IL8) Biomarker Activity (AID 2284263). To be noted: primary human bronchial epithelial cells with fibroblasts. As for the experimental part: BSK_BF4T is a cell-based, multiplexed-readout assay that uses bronchial epithelial cells and dermal fibroblasts, a human vascular primary cell, with measurements taken at 24 hours after chemical dosing in a microplate: 96-well plate.BSK_BF4T_IL8 is an assay component measured in the BSK_BF4T assay. It measures IL-8 antibody related to regulation of gene expression using ELISA technology.Data from the assay component BSK_BF4T_IL8 was analyzed at the endpoint, BSK_BF4T_IL8, in the positive analysis fitting direction relative to DMSO as the negative control and baseline of activity. Using a type of binding reporter, gain or loss-of-signal activity can be used to understand protein changes. To generalize the intended target to other relatable targets, this assay endpoint is annotated to the 'cytokine' intended target family, where the subfamily is 'interleukins'.
The levels of cell surface (or secreted, indicated by the prefix "s") biomarker endpoints were measured by ELISA. Overt cytotoxicity to cells in confluent adherent cultures (all systems other than the BT system) was assessed by measuring total protein levels using sulforhodamine B (SRB) staining in parallel cultures at the time of biomarker measurements, indicated as SRB endpoints. For proliferation assays for adherent cell types, individual cell types are cultured at sub-confluence and relative cell numbers quantified by SRB staining at time points optimized for each system (48 h: 3C and CASM3C systems; 72 h: BT and HDF3CGF systems; 96 h: SAg system). SRB was performed by staining cells with 0.1% SRB after fixation with 10% TCA and reading wells at 560 nm.Viability and proliferation of PBMC (T cells) was quantified by Alamar Blue reduction for the SAg and BT systems. For PBMC viability (referred to as PBMC Cytotoxicity within the assay endpoint names), cells were plated (75,000/well in a 96-well plate) and then chemical samples added for 1 h before addition of activators, SEB and TSST-1 (20 ng/mL final concentration each). Cells were incubated for 90 h. Then, Alamar Blue (20 uL/well) (Invitrogen, Cat DAL1100) was added for 6 h, and the plates were read with a fluorescence microplate reader at 546/580 nm (excitation/emission). For PBMC proliferation, cells were plated and activated as above but incubated for only 16 h prior to addition of Alamar Blue. Plates were read after 6 h.
In the case of `OCC(F)(F)OC(F)(F)C(F)(F)OC(F)(F)CO`, the result was inactive. Same read-out and setting: under `C=CC(=O)OCC(F)(F)C(F)F` stands “inactive”.

Consider `O=C(O)C=CC(F)(C(F)(F)F)C(F)(F)F`, for which the result was inactive. Same read-out and setting: with `O=C(O)C(F)(F)C(F)(F)C(=O)O` the entry was “inactive”. The same measure, in the same setting: under `NC(=O)C(F)(F)C(F)(F)F` stands “inactive”; under `O=C(O)C(F)(OC(F)(F)C(F)(F)C(F)(F)F)C(F)(F)F` (centres undefined), “inactive”; under `OCC(F)(F)OC(F)(F)C(F)(F)OC(F)(F)C(F)(F)OC(F)(F)CO`, “inactive”. The same measure, in the same setting: under `CC(O)C(F)(F)C(F)(F)F` (centres undefined) stands “inactive”; under `O=C(O)C(F)(F)OC(F)(F)C(F)(F)OC(F)(F)C(=O)O`, “inactive”. `OCC(F)(F)OC(F)(F)C(F)(F)OC(F)(F)C(F)(F)OC(F)(F)F`: the AC50 was 42.8 µM (active) and 39.6 µM (active).

Turning to `O=S(=O)(F)C(F)(F)C(F)(F)C(F)(F)C(F)(F)C(F)(F)C(F)(F)C(F)(F)C(F)(F)F`, the result was inactive.

Regarding `FC(F)(F)C(F)(C(F)(F)F)C(F)(F)C(F)(F)CC1CO1` (centres undefined), the result was inactive.

As for `O=C(O)C(F)(F)OC(F)(F)C(F)(F)OC(F)(F)F`, the outcome was inactive. As to `COC(=O)C(F)(F)C(F)(F)OC(F)(C(F)(F)F)C(F)(F)OC(F)=C(F)F` (centres undefined), the outcome was inactive.

(Values after PubChem BioAssay (EPA / NIEHS).)
